Unmarked numbers belong to inactive results. For part of these data: Potency and affinity values are given separately. Calls of active or inactive are those of the source. Unless noted, how the calls were made is not given here.

This is an account of results in PubChem BioAssay.

Assay [1] is described as follows: antimalarial activity against Dd2 strain (AID 2302;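 active means growth inhibition above 50% at the single 2 µM test dose, taken to imply half-maximal potency below 2 µM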;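 further: 0% = DMSO untreated growth and 100% = chloroquine plus artemisinin killed control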). Particulars: P. falciparum Dd2 in RBCs, LDH growth readout, 72 h; at 2 µM; active compounds read high.
Assay [2] can be described thus: HepG2 cytotoxicity, primary screen, cytotoxicity control for P. falciparum antimalarial project, cell-based, ATP luminescence (AID 2303;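 active means inhibition above 50%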;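 further: 0% = DMSO wells and 100% = digitonin-killed cells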). The following applies: HepG2 viability, 24-48 h, at 10 µM, active compounds read high.
For assay [3], the target named is L-lactate dehydrogenase (Plasmodium falciparum (isolate CDC / Honduras)) (UniProt Q27743). The assay can be described thus: PfLDH activity inhibition – cell lysate, 3D7 strain, counter-screen for P. falciparum growth inhibition project (AID 2304).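 Further: 0% = vehicle and 100% = reference inhibitor.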 Particulars: P. falciparum 3D7 crude extract, LDH APAD/NBT absorbance; at 2 µM; active compounds read high. (In general: The purpose of a counterscreen is to sort out artefacts and off-target activity.)

A short description of assay [4]: inhibition of 3D7 malaria parasite growth – strain 3D7 (AID 2306).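 Further: 0% = DMSO wells and 100% = chloroquine plus artemisinin control wells.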 The following applies: P. falciparum 3D7 erythrocytic growth, LDH absorbance, 72 h; at 2 µM; active compounds read high.
Assay [5] addresses Calcium-dependent protein kinase 1 (Plasmodium falciparum (isolate 3D7)) (UniProt P62344). Kind of assay: PfCDPK1 kinase inhibitors, biochemical, TCAMS library (AID 1159585; cut-off not given, nearly all actives have IC50 up to about 0.98 µM;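 further: inhibitors leave more ATP so luminescence rises with inhibition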). Particulars: recombinant PfCDPK1, Kinase-Glo ATP depletion luminescence. (In general: In Kinase-Glo more light means more ATP remaining.)
Assay [6] deals with Plasmodium falciparum protein kinase 6 (PK6, PF3D7_1337100) (UniProt Q8IDW1). The assay can be described thus: PfPK6 kinase inhibitors, biochemical, TCAMS library (AID 1159586). Particulars: recombinant PfPK6, Kinase-Glo ATP depletion luminescence.
Assay [7] deals with Protein kinase 7 (PK7), Plasmodium falciparum 3D7 (PF3D7_0213400) (UniProt Q7YTF7). The assay can be described thus: inhibition of Plasmodium PK7 catalytic activity – biochemical, TCAMS antimalarial set, Kinase-Glo luminescence (AID 1159587). The following applies: recombinant PfPK7, Kinase-Glo ATP depletion luminescence.
Assay [8] deals with Calcium-dependent protein kinase 4 (Plasmodium falciparum (isolate 3D7)) (UniProt Q8IBS5). The assay can be described thus: PfCDPK4 kinase inhibitors, biochemical, TCAMS library (AID 1159588; cut-off not given, nearly all actives have IC50 up to about 0.91 µM). Particulars: recombinant PfCDPK4, Kinase-Glo ATP depletion luminescence.
Calcium-dependent protein kinase 4 (Plasmodium falciparum (isolate 3D7)), sequence (Q8IBS5 whole entry, looked up): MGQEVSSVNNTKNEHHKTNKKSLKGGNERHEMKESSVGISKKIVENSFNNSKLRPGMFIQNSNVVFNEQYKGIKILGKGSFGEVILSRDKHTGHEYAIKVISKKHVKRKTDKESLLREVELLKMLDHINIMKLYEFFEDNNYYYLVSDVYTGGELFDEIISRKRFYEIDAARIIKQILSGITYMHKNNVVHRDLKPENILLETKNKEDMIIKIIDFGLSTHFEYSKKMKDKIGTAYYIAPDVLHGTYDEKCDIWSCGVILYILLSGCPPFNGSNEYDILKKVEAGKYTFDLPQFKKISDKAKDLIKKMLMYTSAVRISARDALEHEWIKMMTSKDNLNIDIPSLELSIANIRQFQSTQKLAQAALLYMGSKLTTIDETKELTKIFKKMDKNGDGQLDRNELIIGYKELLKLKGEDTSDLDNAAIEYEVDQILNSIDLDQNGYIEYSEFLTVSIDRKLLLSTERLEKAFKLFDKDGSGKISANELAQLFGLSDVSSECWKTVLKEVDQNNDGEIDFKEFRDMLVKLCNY

Calcium-dependent protein kinase 1 (Plasmodium falciparum (isolate 3D7)), sequence (P62344 whole entry, looked up): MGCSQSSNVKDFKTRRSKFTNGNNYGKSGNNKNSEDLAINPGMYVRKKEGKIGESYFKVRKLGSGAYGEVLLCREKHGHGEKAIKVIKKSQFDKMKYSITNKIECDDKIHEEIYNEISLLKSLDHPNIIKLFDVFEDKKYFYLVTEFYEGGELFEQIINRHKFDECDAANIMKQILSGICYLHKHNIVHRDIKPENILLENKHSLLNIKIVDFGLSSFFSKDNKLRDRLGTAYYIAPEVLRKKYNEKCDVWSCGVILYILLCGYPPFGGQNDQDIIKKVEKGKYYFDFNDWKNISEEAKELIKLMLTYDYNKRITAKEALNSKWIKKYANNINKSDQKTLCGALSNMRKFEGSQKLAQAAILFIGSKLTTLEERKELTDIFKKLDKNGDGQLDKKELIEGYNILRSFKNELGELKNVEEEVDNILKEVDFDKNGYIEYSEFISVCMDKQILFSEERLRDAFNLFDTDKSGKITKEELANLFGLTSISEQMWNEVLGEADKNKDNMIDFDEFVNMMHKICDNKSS
L-lactate dehydrogenase (Plasmodium falciparum (isolate CDC / Honduras)), sequence (Q27743 whole entry, looked up): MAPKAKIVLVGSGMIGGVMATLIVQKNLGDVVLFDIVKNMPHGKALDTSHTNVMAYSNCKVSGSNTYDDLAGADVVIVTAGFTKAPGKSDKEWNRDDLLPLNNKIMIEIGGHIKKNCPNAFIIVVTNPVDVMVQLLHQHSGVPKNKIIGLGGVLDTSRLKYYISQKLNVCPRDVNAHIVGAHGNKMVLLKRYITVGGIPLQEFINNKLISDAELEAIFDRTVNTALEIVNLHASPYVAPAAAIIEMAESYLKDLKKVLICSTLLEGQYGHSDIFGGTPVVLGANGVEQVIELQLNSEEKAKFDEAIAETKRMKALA
Protein kinase 7 (PK7), Plasmodium falciparum 3D7 (PF3D7_0213400), sequence (Q7YTF7 1-343): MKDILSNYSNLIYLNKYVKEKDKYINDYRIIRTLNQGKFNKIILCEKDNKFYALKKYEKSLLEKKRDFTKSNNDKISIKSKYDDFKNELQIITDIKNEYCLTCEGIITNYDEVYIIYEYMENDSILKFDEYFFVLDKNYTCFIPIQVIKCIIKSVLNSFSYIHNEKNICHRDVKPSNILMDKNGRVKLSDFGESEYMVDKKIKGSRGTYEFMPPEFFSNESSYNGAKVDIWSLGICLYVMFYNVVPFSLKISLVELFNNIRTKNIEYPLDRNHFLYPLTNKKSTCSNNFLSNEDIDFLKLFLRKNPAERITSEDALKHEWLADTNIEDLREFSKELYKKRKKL
Plasmodium falciparum protein kinase 6 (PK6, PF3D7_1337100), sequence (Q8IDW1 1-305): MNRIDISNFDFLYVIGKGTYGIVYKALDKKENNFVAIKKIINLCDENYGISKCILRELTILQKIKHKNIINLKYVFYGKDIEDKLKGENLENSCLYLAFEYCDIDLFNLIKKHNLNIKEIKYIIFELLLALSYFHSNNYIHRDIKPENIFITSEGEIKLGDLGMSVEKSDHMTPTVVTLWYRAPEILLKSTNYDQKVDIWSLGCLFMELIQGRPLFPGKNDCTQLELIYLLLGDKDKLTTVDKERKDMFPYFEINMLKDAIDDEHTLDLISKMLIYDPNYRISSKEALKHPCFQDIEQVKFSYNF

The inhibition is the relative decrease from the control value, in per cent. Consider `CCNc1cc(C(=O)N[C@@H](Cc2cc(F)cc(F)c2)[C@H](O)CNCc2cccc(C(F)(F)F)c2)cc(N2CCCCS2(=O)=O)c1`, for which the growth inhibition was 80% (active) in assay [1] and 99% (active) in assay [4]. The results for the inhibition in assay [2] and in assay [3] were 1% and -8%, respectively. In addition, the result in assay [5], in assay [6], in assay [7] and in assay [8] was inactive.
As for `COc1ccc2ncc(F)c([C@@H](O)CN3CCC(NCc4cc5c(cn4)OCCO5)CC3)c2c1`, the values for the growth inhibition in assay [1] and in assay [4] were 98% (active) and 100% (active), respectively. Moreover, the inhibition was -4% in assay [2] and -7% in assay [3]. The result in assay [5], in assay [6], in assay [7] and in assay [8] was inactive.
For `Cc1cc(N2Cc3ccccc3C2)nc(Nc2ccc(S(=O)(=O)N3CCOCC3)cc2)n1`, the values for the growth inhibition in assay [1] and in assay [4] were 85% (active) and 101% (active), respectively. For the same compound, the inhibition in assay [2] is 13%; in assay [3] it was 0%. In addition, the result in assay [5], in assay [6], in assay [7] and in assay [8] was inactive.
On to `COc1ccc(NC(=O)Nc2cccc(-c3ccc(-c4nc5c(C)cccc5[nH]4)s3)c2)cc1`, for which the results for the growth inhibition in assay [1] and in assay [4] were 32% and 101% (active), respectively. In addition, the inhibition in assay [2] is 23%; in assay [3], 8%. Also, the result in assay [5], in assay [6], in assay [7] and in assay [8] was inactive.
Regarding `CN(C)CCNC(=O)N1CCCN(c2ncnc3cc(-c4ccc(Cl)cc4)sc23)CC1`, the growth inhibition was 21% in assay [1] and 98% (active) in assay [4]. Further, the inhibition is 41% in assay [2] and 4% in assay [3]. Also, the result in assay [5], in assay [6], in assay [7] and in assay [8] was inactive.
As to `CN1CCCC1CCNCc1cccc(-c2cnc(N(C)C3CCCCC3)nc2)c1` (stereo not drawn), the growth inhibition in assay [1] is 95% (active); in assay [4], 99% (active). The results for the inhibition in assay [2] and in assay [3] were 98% (active) and 2%, respectively. Besides, the outcome in assay [5], in assay [6], in assay [7] and in assay [8] was inactive.
As for `COc1cccc(CN2CCCC(OC(c3ccccc3)c3ccccc3)C2)c1O` (stereo not drawn), the growth inhibition in assay [1] was 73% (active); in assay [4] it was 90% (active). Further, the inhibition in assay [2] was 19%; in assay [3], 0%. Moreover, the outcome in assay [5], in assay [6], in assay [7] and in assay [8] was inactive.
For `Fc1ccc2nc(-c3cccc(-c4cccc(CN5CCN(c6cnccn6)CC5)c4)c3)[nH]c2c1`, the growth inhibition was 35% in assay [1] and 93% (active) in assay [4]. Besides, the inhibition in assay [2] was 17%; in assay [3], -2%. The result in assay [5], in assay [6], in assay [7] and in assay [8] was inactive.
Regarding `NC1CCN(Cc2ccc(-c3cccc(-c4nc5ccccc5[nH]4)c3)cc2)C1` (stereo not drawn), the growth inhibition in assay [1] is -3%; in assay [4], 98% (active). Also, the figures for the inhibition in assay [2] and in assay [3] were 19% and 5%, respectively. For the same compound, the result in assay [5], in assay [6], in assay [7] and in assay [8] was inactive.
For the compound `NCc1cccc(-c2ccc(CNC3CCN(Cc4ccccc4)CC3)cc2)c1`, the figures for the growth inhibition in assay [1] and in assay [4] were 3% and 95% (active), respectively. Also, the inhibition in assay [2] is 2%; in assay [3], 0%. Also, the outcome in assay [5], in assay [6], in assay [7] and in assay [8] was inactive.
`N#Cc1ccc(N2CCN(Cc3cccc(-c4ccc(-c5nc6ccccc6[nH]5)cc4)c3)CC2)nc1`: the figures for the growth inhibition in assay [1] and in assay [4] were 40% and 89% (active), respectively. For the same compound, the figures for the inhibition in assay [2] and in assay [3] were 45% and -1%, respectively. In addition, the result in assay [5], in assay [6], in assay [7] and in assay [8] was inactive.
For the compound `COc1ccccc1Cc1nc2ccccc2nc1SCC(=O)Nc1cccc(C(F)(F)F)c1`, the growth inhibition is 91% (active) in assay [1] and 97% (active) in assay [4]. Moreover, the inhibition in assay [2] was 8%; in assay [3], 0%. For the same compound, the outcome in assay [5], in assay [6], in assay [7] and in assay [8] was inactive.
As for `CCC(=O)Nc1ccc(C(O)CN2CCC3(C=Cc4ccccc4O3)CC2)cc1` (stereo not drawn), the growth inhibition in assay [1] is 47%; in assay [4] it was 93% (active). The results for the inhibition in assay [2] and in assay [3] were 48% and -1%, respectively. Besides, the result in assay [5], in assay [6], in assay [7] and in assay [8] was inactive.
Take `Cc1ccccc1OCC(=O)Nc1ccc(-c2nc3cc4ccccc4cc3[nH]2)cc1`: the figures for the growth inhibition in assay [1] and in assay [4] were 51% (active) and 102% (active), respectively. Besides, the results for the inhibition in assay [2] and in assay [3] were 24% and 2%, respectively. Also, the result in assay [5], in assay [6], in assay [7] and in assay [8] was inactive.
As for `O=C(Nc1ccccc1Oc1ccccc1)NC1CCN(c2ccnc3cc(Cl)ccc23)C1` (stereo not drawn), the figures for the growth inhibition in assay [1] and in assay [4] were 74% (active) and 99% (active), respectively. The values for the inhibition in assay [2] and in assay [3] were -1% and 0%, respectively. For the same compound, the result in assay [5], in assay [6], in assay [7] and in assay [8] was inactive.
For `CN(C)C(=NCCCCCCN=C(/N=C(/N)Nc1ccc(Cl)cc1)N(C)C)/N=C(/N)Nc1ccc(Cl)cc1`, the growth inhibition was 98% (active) in assay [1] and 97% (active) in assay [4]. Besides, the inhibition in assay [2] was 11%; in assay [3] it was 4%. The outcome in assay [5], in assay [6], in assay [7] and in assay [8] was inactive.
On to `N#Cc1ccc(CN2CCCN(c3ccc(NC(=O)c4ccc(F)cc4)cc3)CC2)cc1`, for which the growth inhibition in assay [1] is 61% (active); in assay [4], 90% (active). The figures for the inhibition in assay [2] and in assay [3] were 12% and -2%, respectively. For the same compound, the outcome in assay [5], in assay [6], in assay [7] and in assay [8] was inactive.
Consider `O=C(Nc1ccc(Oc2ccccc2)cc1)N1CCC(CCN2CCC(c3c[nH]c4ccccc34)CC2)CC1`, for which the growth inhibition in assay [1] was 36%; in assay [4], 100% (active). In addition, the inhibition in assay [2] is 42%; in assay [3], 7%. Further, the outcome in assay [5], in assay [6], in assay [7] and in assay [8] was inactive.
For the compound `Cc1cc(N2CCCC2)nc(Nc2ccc(NC(=O)CC(C)C)cc2)n1`, the growth inhibition in assay [1] was 53% (active); in assay [4], 95% (active). Also, the results for the inhibition in assay [2] and in assay [3] were 37% and -1%, respectively. Besides, the outcome in assay [5], in assay [6], in assay [7] and in assay [8] was inactive.
Regarding `COc1cc(NC(=O)/C=C/c2ccc(-c3ccccc3)cc2)ccc1OCCN(C(C)C)C(C)C`, the results for the growth inhibition in assay [1] and in assay [4] were 62% (active) and 94% (active), respectively. The inhibition in assay [2] was 58% (active); in assay [3] it was -5%. The outcome in assay [5], in assay [6], in assay [7] and in assay [8] was inactive.
Take `c1ccc(CN2CCC(NCc3ccccc3-c3cccc(CNCc4ccc5c(c4)OCO5)c3)CC2)cc1`: the values for the growth inhibition in assay [1] and in assay [4] were 69% (active) and 102% (active), respectively. Moreover, the inhibition in assay [2] was 37%; in assay [3], 4%. Further, the outcome in assay [5], in assay [6], in assay [7] and in assay [8] was inactive.
